High-throughput results deposited in PubChem by several laboratories.
Mtb FBA inh: inhibitors of M. tuberculosis fructose-bisphosphate aldolase; P9WQA3; purified M. tuberculosis FBA, fluorescence read-out; inhibition, % at 1 µM; 2.3% of 360,000 active; in the data active = inhibition above about 27%
Yp Topo-I inh: Y. pestis Topo-I inhibition via cleavage products; Y. pestis Topo-I cleavage product accumulation, plate reader; activity, % at 10 µM; 0.064% of 360,000 active; AID 504884; in the data active = activity above about 50%, passing the limit was not always enough
TcdB GH inh: TcdB glycohydrolase inhibition. P18177. TcdB glycohydrolase enzymatic assay, plate reader. inhibition, % at 9.99 µM. 0.24% of 350,000 active. AID 652162; in the data active = inhibition above about 10%
GDH-TPI counter: GDH-TPI coupled enzyme inhibition counter-screen; AID 588335; GDH-TPI coupled enzyme counterscreen, NADH absorbance; inhibition, % at 4.8 µM; 1.2% of 360,000 active; in the data active = inhibition above about 30%
PrPC TRFRET: reduces human prion protein on the cell surface | inhibition, % at 13.8 µM | 0.43% of 370,000 active | AID 720596 | cell surface PrPC, TR-FRET read-out; in the data active = inhibition above about 24%
Numbers stand for hits; – = inactive; · = no result shown; + = active, no number. Compounds with a hit are over-represented: about 3.2% of the library has one in this group of screens.

SMILES | Mtb FBA inh | Yp Topo-I inh | TcdB GH inh | GDH-TPI counter | PrPC TRFRET
Cn1c(C(=O)N2CCC3(CC2)OCCO3)cc2c(=O)n(C)c3ccccc3c21 | – | – | · | – | –
O=C(N/N=C/C(Br)=C\c1ccccc1)c1cccs1 | – | – | – | 30.6 | –
O=C(CCN1C(=O)S/C(=C\c2ccc(F)cc2)C1=O)Nc1ccc(O)cc1C(=O)O | – | – | – | 43 | –
COc1ccc(C=NNC(=O)c2ccncc2)cc1 | · | · | · | · | –
CCOc1ccc(C(=O)Nc2nnc(NC(=S)Nc3ccccc3)s2)cc1 | – | – | – | 40 | –
O=C(OCn1nnc2ccccc2c1=O)c1ccco1 | – | – | – | – | –
C[C@@H]1CN([C@@H](C)CO)C(=O)c2cccc(NC(=O)Nc3cccc4ccccc34)c2O[C@H]1CN(C)C(=O)Nc1cccc2ccccc12 | · | · | – | · | ·
CN(C)/C=C/C(=O)c1ccc(Oc2ccccc2)cc1 | – | – | – | – | –
COc1cc(OC)c(OC)cc1/C=N/NC(=O)CCc1c(C)n[nH]c1C | – | – | – | 55.9 | –
O=C(CCN1C(=O)S/C(=C\c2ccc(F)cc2)C1=O)Nc1ccc(C(=O)O)c(O)c1 | – | – | – | 43 | –
COc1ccccc1CNC(=O)C[C@@H]1C[C@H]2c3cc(NS(C)(=O)=O)ccc3O[C@H]2[C@H](CO)O1 | · | · | – | · | ·
CN(C)C=Nc1ncc2c3ccccc3n(Cc3ccccc3)c2c1C#N | – | – | · | – | –
COc1ccc(/C=N/NC(=S)Nc2cc(S(=O)(=O)N3CCOCC3)ccc2N2CCOCC2)cc1O | – | – | · | 42 | –
Cc1cc(N/N=C/c2ccncc2)nc2ccccc12 | – | – | 11.6 | – | –
C[C@H](CO)N1C[C@H](C)[C@@H](CN(C)Cc2ccc(Cl)c(Cl)c2)Oc2ccc(NC(=O)CCC(F)(F)F)cc2CC1=O | · | · | – | · | ·
O=C(C[C@H]1CC[C@@H]2[C@H](COC[C@H](O)CN2C(=O)c2ccccc2F)O1)N1CCCCC1 | · | · | – | · | ·
O=C(N/N=C\C=C\c1ccc2c(c1)OCO2)C1COc2ccccc2O1 (stereo unspecified) | – | – | – | 40 | –
COc1ccccc1C(=O)N/N=C/c1ccc2c(c1)OCO2 | – | – | – | – | –
O=C(C[C@@H]1C=C[C@H](NC(=O)c2ccc3c(c2)OCO3)[C@H](CO)O1)NCc1ccc(Cl)cc1 | · | · | – | · | ·
Cc1cc(=O)oc2ccc(OC(=O)CC(C)C)cc12 | – | – | – | – | –
O=C(CNC(=O)c1ccccc1)NCCCSc1ccccc1 | – | – | – | – | –
COc1c2ccc(C(=O)NCCCCc3ccccc3)cc2nn1C | – | – | 14 | – | –
Cc1cc(=O)oc2cc(OCC(=O)N3CCCC(C)C3)ccc12 (stereo unspecified) | – | – | · | – | –
Nc1ccc(-c2nc3ccc(N)cc3s2)cc1 | + | – | – | 47 | –
COc1ccccc1/C=C(\NC(=O)c1ccc(OC)c(OC)c1)C(=O)Nc1ccc([N+](=O)[O-])cc1 | – | – | – | 36 | –
SMILES | Mtb FBA inh | Yp Topo-I inh | TcdB GH inh | GDH-TPI counter | PrPC TRFRET
COCC(=O)N1[C@H](C#N)[C@H](c2ccccc2-c2ccccc2F)[C@H]1CO | · | · | – | · | ·
N#Cc1nc(-c2cccs2)oc1NCc1ccccc1 | + | – | · | – | –
Cn1c(-c2ccccc2)nc2cnccc21 | – | – | – | – | –
C/C(=N\Nc1nc(C)cc(C)n1)c1ccc(C)o1 | – | – | – | 32.5 | –
CSc1ccc(/C=N/NC(=O)CN2CCN(Cc3ccc(Cl)cc3)CC2)cc1 | – | – | – | – | –
CC(C)C(=O)Nc1ccc2c(c1)C(=O)N(C)[C@H]1CC[C@H](CC(=O)Nc3cccc(F)c3)O[C@@H]1CO2 | · | · | – | · | ·
COCCNC(=O)C[C@@H]1CC[C@H]2[C@H](COc3ccc(NC(=O)c4cnccn4)cc3C(=O)N2C)O1 | · | · | – | · | ·
COc1ccc(-c2c(C#N)c(N)nc3c2CCCCCC3)cc1OC | – | – | · | – | –
C[C@H](CO)N1C[C@H](C)[C@H](CN(C)C(=O)Nc2ccccc2)Oc2ccc(NC(=O)Cn3cnnn3)cc2CC1=O | · | · | – | · | ·
COc1ccc(-c2c(-c3cc(OC)cc(OC)c3)n(C)c3ccc(-c4cccc5[nH]ccc45)cc23)cc1 | 121.3 | – | – | – | –
COc1ccc(OC)c(/C=N/NC(=O)CCCC(=O)Nc2cccc(Br)c2)c1 | 60 | – | – | – | –
